Screening data (PubChem BioAssay)
This is a sample that favours compounds with a hit; in the whole collection about 4% have one here.
RAD52 anneal inh = blocks human RAD52 DNA annealing; P43351; recombinant RAD52 DNA annealing, FRET fluorescence; inhibition, % at 18.7 µM; 360,000 compounds, 0.46% hits;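 active = every replicate showing at least 50% inhibition; inconclusive = mean inhibition at least 50% but not in every replicate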
DENV2 CPE rescue = DENV2-induced cell death inhibition; DENV2-infected cells, cytopathic effect rescue, plate reader; CPE inhibition, % at 9.99 µM; 350,000 compounds, 1.7% hits; AID 651640; in the data active = CPE inhibition above about 20%, passing the limit was not always enough; inconclusive = no clear call, values can overlap the other calls; tested in BHK-21 cells;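 also: 0% = median of neutral control wells and 100% = median of positive control wells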
FGF22 binding = FGF22 (human) thermal shift binding | recombinant FGF22 thermal shift, SYPRO orange fluorescence; percent of sucrose octasulfate shift, DMSO zero | activity (Tm shift, normalised), % at 9.99 µM | 340,000 compounds, 1.5% hits | AID 651658;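 active = mean Tm shift, scaled 0 neutral to 100 positive control, at about 1.3% or above, every replicate too, limit read from the data; inconclusive = no clear call, values can overlap the other calls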
AF4-AF9 inh = blocks AF4 peptide binding to human AF9. P42568. AlphaScreen, biotin-AF4 peptide binding to FLAG-AF9. inhibition, % at 10 µM. 350,000 compounds, 0.47% hits. AID 651704;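 active = every replicate reaching a set inhibition limit, whatever the replicate mean, cut at about 25% in these data; inconclusive = mean inhibition reaches that limit but some replicates miss it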;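 also: 0% = plate neutral control median and 100% = total signal loss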
ERAP1 HTS inh = blocks human ERAP1 aminopeptidase activity; Q9NZ08; recombinant ERAP1, Leu-AMC fluorescence, 60 min; inhibition, % at 10.7 µM; 340,000 compounds, 0.15% hits;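 active = mean replicate inhibition of at least 30%, or all replicates individually reaching that 30% level; inactive = mean below 30% and not every replicate reaching it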;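 also: 0% = neutral control wells and 100% = L-leucinethiol positive control wells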
Target sequence (Q9NZ08 whole entry, looked up): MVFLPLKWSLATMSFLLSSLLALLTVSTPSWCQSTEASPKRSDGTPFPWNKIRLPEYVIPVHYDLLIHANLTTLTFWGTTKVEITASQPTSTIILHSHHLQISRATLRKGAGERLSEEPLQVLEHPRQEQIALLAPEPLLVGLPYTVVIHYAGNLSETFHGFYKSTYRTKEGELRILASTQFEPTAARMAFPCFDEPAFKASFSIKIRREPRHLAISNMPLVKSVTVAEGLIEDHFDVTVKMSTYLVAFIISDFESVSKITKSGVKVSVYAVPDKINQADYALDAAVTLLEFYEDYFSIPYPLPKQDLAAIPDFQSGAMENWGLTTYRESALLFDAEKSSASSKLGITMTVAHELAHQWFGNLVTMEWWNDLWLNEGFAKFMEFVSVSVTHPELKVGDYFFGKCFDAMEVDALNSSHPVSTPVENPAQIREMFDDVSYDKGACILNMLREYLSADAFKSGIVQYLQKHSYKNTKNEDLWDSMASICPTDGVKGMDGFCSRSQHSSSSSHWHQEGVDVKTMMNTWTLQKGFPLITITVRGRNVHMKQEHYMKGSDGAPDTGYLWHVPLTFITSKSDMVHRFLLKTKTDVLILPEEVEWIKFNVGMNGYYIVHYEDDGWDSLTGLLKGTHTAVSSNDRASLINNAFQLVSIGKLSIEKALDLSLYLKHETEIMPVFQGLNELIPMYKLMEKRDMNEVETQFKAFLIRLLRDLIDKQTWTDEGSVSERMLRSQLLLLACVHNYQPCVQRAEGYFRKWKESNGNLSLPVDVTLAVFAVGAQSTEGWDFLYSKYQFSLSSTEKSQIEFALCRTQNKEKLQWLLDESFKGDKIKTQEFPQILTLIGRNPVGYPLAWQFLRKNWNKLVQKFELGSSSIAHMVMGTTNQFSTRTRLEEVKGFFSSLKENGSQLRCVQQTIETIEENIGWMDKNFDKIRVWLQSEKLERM
* marks the source's active call; other numbers are inactive results; u = inconclusive; x = no result given; ! = a repeat was not active.

SMILES	RAD52 anneal inh	DENV2 CPE rescue	FGF22 binding	AF4-AF9 inh	ERAP1 HTS inh
CC1(C)OC(=O)C2=C(C[C@@H](C3CC3)O[C@@H]2C2CC2)O1	-3.1	60.8*	-0.2	-2.6	-0.7
CCCN1[C@@H]2c3ccc(-c4cccnc4)c(=O)n3C[C@H]1[C@H](CO)[C@H]2C(=O)NC1CCCC1	-15.4	6.4	x	-1.2	x
COc1cccc(-c2ccc3c(c2)[C@@H]2[C@@H](CCN2C(=O)c2ccc4c(c2)OCO4)[C@H](CO)N3C)c1	-5.7	-21.3	-0.7	-1.9	-0.8
COc1ccc(S(=O)(=O)N2CCCCC2c2cc(C(=O)Nc3ccccc3Cl)no2)cc1 (stereo not given)	-23.0	-2.1	-0.3	0.9	-1.0
COc1ccccc1C#Cc1ccc([C@H]2[C@H](CO)N3CCCCN(C(=O)C4CCCC4)C[C@@H]23)cc1	55.7*	0.8	-0.1	4.3	0.5
CO[C@@H]1CN(C)C(=O)c2cc(NC(=O)c3nc4ccccc4s3)ccc2OC[C@H](C)NC[C@H]1C	6.7	24.2*	0.0	-1.1	1.9
CCN(c1ccccc1)S(=O)(=O)c1ccc(OC)c(NC(=O)Cc2ccc(F)cc2)c1	-27.4	6.8	-0.1	-0.1	0.2
Cc1ccc2c(c1)c1nnc(SCC(=O)Nc3cccc(Cl)c3C)nc1n2CC(=O)O	4.4	1.0	1.7*	2.6	-6.0
O=C(C[C@@H]1C=C[C@@H](NC(=O)c2ccc(F)cc2)[C@H](CO)O1)NCc1ccncn1	-4.2	10.5	0.9	-9.0	-0.2
CCCNC(=O)C[C@@H]1CC[C@H]2[C@@H](COC[C@H](O)CN2Cc2ccc(Cl)c(Cl)c2)O1	0.3	-8.8	-0.6	2.0	-1.5
COC(=O)[C@]1(Cc2ccccc2)N[C@H](CN(C)C(=O)c2ccccc2)[C@@H]2C(=O)N(Cc3ccccc3)C(=O)[C@@H]21	-6.7	7.4	43.1*	1.1	0.1
CCCSc1ccc([C@@H]2[C@H]3C(=O)N(CC)C(=O)[C@H]3[C@]3(C(=O)OC)CCCN23)cc1OC	-73.1	102.2*	0.0	-1.3	-0.2
Cn1cc(C(CO)Cc2ccccc2)c2ccccc21 (stereo not given)	-14.2	25.4*	0.0	-2.0	0.9
Cc1cccc(C(=O)OCC(=O)NCc2ccc(Cl)cc2)c1	0.1	29.3*	-0.1	-1.2	5.9
CC(C)CC#Cc1ccc2c(c1)O[C@H](CN(C)Cc1cncnc1)[C@H](C)CN([C@@H](C)CO)S2(=O)=O	5.4	-4.3	-0.6	5.3	-0.7
Cc1noc(C)c1NC(=O)N(C)C[C@H]1Oc2cc(C#CCC3CCCC3)ccc2S(=O)(=O)N([C@H](C)CO)C[C@H]1C	-6.2	-3.4	-0.1	37.3*	1.2
COc1ccc2c3c([nH]c2c1)[C@H](CO)N(C(=O)CN(C)C)CC31CCN(CC2CCCC2)CC1	33.8	-1.0	0.0	4.2	1.0
CCn1c(CNC(=O)c2ccco2)nnc1SCC(=O)c1ccc(OC)cc1	-9.6	-3.0	43.3*	-10.0	-2.4
O=C(c1cccc(F)c1)N1CCCCN2[C@H](CO)[C@@H](c3ccc(-c4ccc(F)cc4)cc3)[C@@H]2C1	19.4	-3.9	-0.1	-2.6	-1.5
CCC1=C(OC(=O)N(CC)CC)N2C(=O)OC(=NCCc3c[nH]c4ccccc34)[C@]2(C)[C@H]2C1=CC[C@H]1C(=O)NC(=O)[C@H]12	-6.3	27.2*	-0.2	x	1.0
COc1cc(OC)c(C2=Nc3ccc(Br)cc3C(c3ccccc3)N2CC(=O)NN)cc1OC (stereo not given)	-2.2	-1.7	-0.4	0.0	-1.2
O=C(C1=C[C@@H](c2csc3ccccc23)C[C@@H](OCCCCO)O1)N1CCCCCCC1	-20.1	-5.5	-0.2	1.5	-0.6
Cc1ccc(S(=O)(=O)N2[C@@H]3CNC[C@H]2C3c2ccc(-c3cccc(C)c3)cc2)cc1 (stereo not given in full)	51.4*!	-16.1	x	4.0	-2.1
COc1ccc(CNC(=O)C[C@@H]2C=C[C@@H](NC(=O)CN(C)C)[C@@H](CO)O2)cc1	-11.7	5.0	0.1	0.0	1.7
CC(=O)c1cnc2c(-c3ccccc3)c(C(F)(F)F)nn2c1C	-36.1	-1.8	42.2	-0.8	3.7
SMILES	RAD52 anneal inh	DENV2 CPE rescue	FGF22 binding	AF4-AF9 inh	ERAP1 HTS inh
CS(=O)(=O)N1CCN(c2ccc(NC(=S)NC(=O)c3ccc4c(c3)OCO4)cc2)CC1	-19.9	-0.9	43.5*	0.1	-3.4
COc1cccc2c(N/N=C/c3ccc(O)c(O)c3)cc(C)nc12	-26.6	5.3	-0.3	3.1	2.1
CC(C)CN(C(=O)c1cc(Cl)nc2ccccc12)c1c(N)n(Cc2ccccc2)c(=O)[nH]c1=O	-16.6	55.9*	0.0	-1.9	4.5
Cc1cc(N/N=C(/CCC(=O)O)C(=O)O)nc2ccccc12	-26.5	4.1	0.1	-3.1	-0.7
COC(=O)[C@@H]1[C@H](CCc2ccccc2)NC(=O)N(Cc2ccccc2)[C@@H]1C	-6.5	68.5*	0.2	-16.2	-0.2
CC(C)CNc1ncnc2[nH]ncc12	6.0	4.2	43.6*	-1.5	1.6
COc1ccc(S(=O)(=O)N(C)C[C@H]2OCCCC[C@H](C)Oc3ccc(NC(=O)Cc4ccccc4)cc3C(=O)N([C@@H](C)CO)C[C@@H]2C)cc1	1.6	27.2*	0.7	0.8	-3.8
COc1ccc(-c2ccc3c(c2)S(=O)(=O)c2cccc(C(=O)NCCOc4ccccc4Cl)c2C3=O)cc1OC	-29.7	21.9*	0.2	3.2	2.0
CCS(=O)(=O)N1C[C@@H](C)[C@H](OC)CN(C)C(=O)c2ccc(NC(=O)Nc3ccccc3Cl)cc2OC[C@H]1C	-8.7	1.0	-0.2	5.4	-1.8
CN(C)c1ccc(C#Cc2ccc3cc(CCCO)oc(=O)c3c2)cc1	-41.0	77.6*	0.0	-14.4	1.2
Cc1onc(-c2ccccc2)c1C(=O)NN=Cc1cc(Cl)cc(Cl)c1O	-20.2	-6.4	0.2	-1.7	-18.2
COc1ccc(C#Cc2ccc([C@H]3[C@H]4CN(Cc5ccccc5F)CCCCN4[C@H]3CO)cc2)cc1	-46.5	-32.7	-0.1	7.1	-1.3
O=C(CN1CCCCCC1)Nc1ccc(Oc2ccccc2)cc1	8.9	11.4	0.1	5.9	15.1
CCC(CNc1cc(OC)cc2cccnc12)NC1CCCCC1 (stereo not given)	36.0	8.3	0.0	55.7*	3.6
C[C@@H]1CN([C@@H](C)CO)C(=O)Cc2cc(N(C)C)ccc2O[C@@H]1CN(C)C(=O)Nc1ccccc1	-1.1	1.8	-0.2	0.8	-1.0
COc1ccc(C)c2sc(N(CCCN(C)C)C(=O)c3ccc(S(=O)(=O)N(C)C)cc3)nc12	13.9	3.4	0.1	3.2	-6.4
COc1ccc(NC(=O)N(C)C[C@H]2Oc3ccc(NC(=O)C4CCCCC4)cc3CC(=O)N([C@@H](C)CO)C[C@H]2C)cc1	8.9	-1.6	-0.1	-1.3	-0.6
O=C([C@H]1[C@H](CO)[C@H]2Cn3c(cccc3=O)[C@@H]1N2Cc1cccc(Cl)c1)N1CCCCC1	1.4	33.8*	-0.3	0.2	1.6
CC(C)NC(=O)N(C)C[C@H]1Oc2c(NC(=O)C3CC3)cccc2C(=O)N([C@H](C)CO)C[C@H]1C	-5.4	42.2*	0.3	-1.4	-1.9
